Screening data (PubChem)
TDP1 inh = inhibitors of human tyrosyl-DNA phosphodiesterase TDP1; Q9NUW8; recombinant TDP1, AlphaScreen DNA substrate cleavage; Potency, µM (titrated, usually from 130 µM), for the others: at the highest dose activity change, negative = inhibition, usual class: inhibitors; 350,000 compounds, 0.28% hits; AID 485290; further: potency means the concentration at half of the fitted maximal effect; on the % scale 0 is the no-effect control and ±100 the full control effect; nearly all actives have a fitted effect of over 40% in size
Target sequence (Q9NUW8 whole entry, looked up): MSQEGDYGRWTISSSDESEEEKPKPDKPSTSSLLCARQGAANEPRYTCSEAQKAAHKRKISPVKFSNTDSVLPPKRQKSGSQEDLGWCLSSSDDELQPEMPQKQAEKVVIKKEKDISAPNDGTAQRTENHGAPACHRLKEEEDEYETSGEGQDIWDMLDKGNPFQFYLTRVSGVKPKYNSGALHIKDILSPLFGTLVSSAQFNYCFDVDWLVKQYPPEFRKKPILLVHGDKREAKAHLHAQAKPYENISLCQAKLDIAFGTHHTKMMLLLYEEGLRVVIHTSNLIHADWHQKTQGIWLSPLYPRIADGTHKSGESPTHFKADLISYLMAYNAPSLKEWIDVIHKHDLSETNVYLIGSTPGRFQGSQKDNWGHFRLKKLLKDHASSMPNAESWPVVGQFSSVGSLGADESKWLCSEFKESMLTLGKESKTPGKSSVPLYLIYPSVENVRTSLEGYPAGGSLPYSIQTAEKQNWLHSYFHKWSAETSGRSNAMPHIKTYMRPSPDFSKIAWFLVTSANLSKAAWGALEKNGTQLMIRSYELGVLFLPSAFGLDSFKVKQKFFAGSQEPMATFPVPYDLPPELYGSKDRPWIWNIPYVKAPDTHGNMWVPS
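Recombinant human Tdp1 (E. coli-expressed, 1 nM final) preincubated with compounds 15 min at room temperature, then 5'-biotin/3'-phosphotyrosine-FITC DNA substrate (15 nM final) added for 5 min. AlphaScreen beads (10 ug/ml final) added 10 min; cleavage lowers signal.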
DT40 TDP1 no CPT = qHTS for Inhibitors of human tyrosyl-DNA phosphodiesterase 1 (TDP1): qHTS in cells in absence of CPT; DT40 Tdp1-/- hTDP1 cells, no CPT, ATP luminescence, 48 h; Potency, µM (titrated, usually from 46.2 µM), for the others: top-dose activity change, negative = growth inhibition, most hits filed as inhibitors; 420,000 compounds, 15% hits; further: potency means the concentration at half of the fitted maximal effect; on the % scale 0 is the no-effect control and ±100 the full control effect; nearly all actives have a fitted effect of over 55% in size
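Seeded 400 DT40-hTDP1 cells/well (vehicle DMSO, no 20 nM CPT); pinned compounds; ≥48 hr at 37 °C; CellTiter-Glo luminescence as viability measure.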
TGFb SMAD3 inh = inhibitors of TGF-b signaling | Potency, µM (top dose mostly 46.1 µM), without a hit: at the top dose activity, negative = inhibition, usual class: inhibitors | HepG2 CAGA-GFP TGF-b/SMAD3 reporter, GFP fluorescence, 18 h; TGF-beta stimulated, 500 pg/mL final | 410,000 compounds, 1.2% hits | AID 588855; further: potency means the concentration at half of the fitted maximal effect; on the % scale 0 is the no-effect control and ±100 the full control effect; nearly all actives have a fitted effect of over 65% in size
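Using HEPG2 CAGA-GFP reporter cells at 1000 cells/well, we pinned test compounds, stimulated with recombinant TGF-beta (500 pg/mL final) and measured total well GFP after 18 h.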
HepG2 tox = counter-screen for TGF-b inhibitors: cytotoxicity in HepG2 cells | HepG2 CAGA-GFP viability, ATP luminescence, 18 h | Potency, µM (series often up to 46.1 µM), inactives show at the highest dose activity change, negative = cytotoxicity, most hits filed as cytotoxic | 410,000 compounds, 0.76% hits | AID 588856; further: potency means the concentration at half of the fitted maximal effect
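CellTiter-Glo luminescence gave cytotoxicity after 18 hours at 37 degrees C. The cells were HepG2 CAGA-GFP in 1% FBS DMEM, stimulated with 500 pg/mL TGF-beta after compound addition. %Activity was normalised to no-cell wells (complete cell-killing) and DMSO (no toxicity), and curves were fitted and classified.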
IL1B secr inh = inhibitors of inflammasome signaling (IL-1 beta secretion) | THP-1 LPS/ATP IL-1B secretion, AlphaLISA, 16 h; stronger effect = lower value | activity change, % at 57.5 µM | 360,000 compounds, 4.7% hits | AID 743279; in the data active means activity change below about -50%; inconclusive means mostly about -30% to -49%; further: on the % scale 0 is the no-effect control and ±100 the full control effect
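THP-1 cells pretreated 1 hr with compounds (up to 57.5 uM final), then stimulated with LPS (250 ng/mL final) plus ATP (1.25 mM final); secreted IL-1B measured by AlphaLISA after 16 hr, decreased signal indicating inhibition.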
TDP1 cell CPT = DT40-hTDP1 cell growth loss with CPT; chicken DT40 Tdp1-/-;hTDP1 cells + 20 nM CPT, ATP luminescence, 48 h; Potency, µM (top dose mostly 46.2 µM), inactives show top-dose activity change, negative = growth inhibition, hits mostly inhibitors; 420,000 compounds, 12% hits; further: potency means the concentration at half of the fitted maximal effect; on the % scale 0 is the no-effect control and ±100 the full control effect; nearly all actives have a fitted effect of over 55% in size
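Chicken DT40 Tdp1-/- cells stably complemented with human TDP1 were seeded at 400 cells/well in medium containing 20 nM camptothecin, exposed to pin-transferred compounds, and grown at 37 °C for at least 48 hr. Viability was read as ATP luminescence.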
An asterisk follows results filed as active; ? = inconclusive; . = no result shown; [ ] = another dose, or the depositor's remark. An excerpt weighted towards active compounds, which were near 18% of everything screened. Unless noted, the call rests on the fitted dose curve; in most records, active means well fitted curve in the direction sought with a large enough effect; inconclusive means small, poorly fitted or top-dose-only effect, or another doubt; inactive means no such curve, though single readings can be large; an effect the other way counts as inactive or inconclusive.

SMILES	TDP1 inh	DT40 TDP1 no CPT	TGFb SMAD3 inh	HepG2 tox	IL1B secr inh	TDP1 cell CPT
Cc1cc(N(CCO)Cc2ccccc2)n2nc(-c3ccc(C(C)(C)C)cc3)nc2n1	9.3%	?	-27.9%	-2.0%	.	?
CC(C)c1ccc(CNc2ccc([N+](=O)[O-])cn2)cc1	7.5%	?	?	-49.9%	?	-16.2%
COc1ccc(NC(=O)Nc2ccccc2C(N)=O)cc1OC	-2.0%	-4.6%	13.4%	-12.1%	0.0	-0.5%
COc1ccc(-c2noc(CNC(=O)c3cc(OC)c(OC)c(OC)c3)n2)cc1	-2.3%	-4.8%	?	-16.2%	.	-0.1%
COc1ccc(-c2c(C)nn(-c3ccccc3)c2N)cc1OC	2.5%	-25.7%	3.6%	-22.9%	-4.2	-6.0%
Cc1cc(C(=O)Nc2ccc3c(c2)CCC3)c2ccccc2n1	0.0%	?	8.2%	-3.3%	43.1	9.5%
O=C1CCC(=O)N1CCSC(=S)N1CCSCC1	-2.8%	-27.2%	0.0%	-67.3%	10.7	-9.0%
C=CCSc1nccc(-c2nn(-c3ccc(C)cc3)ccc2=O)n1	2.8%	5.8µM*	0.0%	-3.5%	-25.0	7.31µM*
COc1cccc(-c2cnc3c(NC=O)cc(-c4ccccc4)cn23)c1	.	5.17µM*	8.91µM*	-30.5%	88.6	5.17µM*
CCOC(=O)N1CCC2(CC1)C(C#N)=C(N)Oc1c2c(C)nn1-c1cccc(Cl)c1	8.7%	18.4µM*	?	-1.6%	-6.3	16.4µM*
C=CCNC(=O)C(=O)Nc1ccc2c(c1)N(S(=O)(=O)c1cccs1)CCC2	-1.5%	23.1µM*	12.4%	-27.0%	10.6	?
CC1CCN(c2c(NCc3ccc(C(=O)N4c5ccccc5CC4C)cc3)c(=O)c2=O)CC1 (stereo not given)	2.6%	23.1µM*	-17.6%	-27.2%	-1.4	18.4µM*
Cc1ccc(S(=O)(=O)N2CCN(Cc3nnc(-c4c(-c5ccccc5)noc4C)o3)CC2)cc1	0.6%	14.6µM*	5.2%	-43.0%	-10.0	14.6µM*
CCOC(=O)c1c(-c2ccccc2)oc2ccc(N(C(C)=O)S(=O)(=O)c3cc(C)ccc3C)cc12	.	.	-4.3%	-26.1%	.	.
CCOCCOC(=O)c1[nH]c2c(c1C)C(=O)CC(c1cccs1)C2 (stereo not given)	4.6%	0.82µM*	?	-1.5%	45.0	1.03µM*
Cc1ccc(N(NC(=O)C(O)(c2ccccc2)c2ccccc2)C(=O)CCl)cc1	1.9%	5.17µM*	?	15.8µM*	-97.7*	4.11µM*
Nn1c(SCC(=O)NCC2CCCO2)nnc1-c1ccc(OC(F)F)cc1 (stereo not given)	89.1µM*	0.0%	6.6%	-0.7%	-0.7	-8.4%
O=C1CCC[C@@H]2Cc3nc4ccccc4cc3[C@@H]3CCN1[C@H]23	.	-2.1%	-2.4%	-97.0%	26.8	-8.9%
CN(C)Cc1ncccc1Oc1nc2cc(-c3cccc(Cl)c3)sc2c(=O)n1C	.	?	8.1%	-34.3%	?	?
COc1ccccc1C=NN=C(NN=Cc1ccccc1OC)NN=Cc1ccccc1OC	.	?	?	-28.5%	-81.6*	?
Cc1ccc(C)c(OCCCN2CCNCC2)c1	.	1.4%	14.5%	4.9%	-7.0	-8.4%
CC(C)C(C)NC(=O)COc1ccc(Sc2ccc(OCC(=O)NC(C)C(C)C)cc2)cc1 (stereo not given)	5.3%	8.2µM*	?	6.7%	9.6	11.6µM*
COc1cc(CN2CCC(C(=O)NC(c3ccc(-c4ccccc4)cc3)c3cnccn3)CC2)cc(OC)c1 (stereo not given)	.	23.1µM*	?	22.4µM*	-53.1*	9.2µM*
COCc1cccc(-c2csc(C(O)c3ccc(OC)cc3)n2)c1 (stereo not given)	.	?	-17.7%	2.1%	16.6	?
Cc1cccc(NC(=O)CCS(=O)(=O)c2cccc3nsnc23)c1C	5.9%	?	?	-12.1%	-27.0	-22.7%
SMILES	TDP1 inh	DT40 TDP1 no CPT	TGFb SMAD3 inh	HepG2 tox	IL1B secr inh	TDP1 cell CPT
c1ccc(C[C@H]2CN=C(Nc3ccccc3)N2CCCC2CCCC2)cc1	.	16.4µM*	-12.6%	-35.0%	-3.5	?
CC1(C)CC2CC(C)(CN2S(=O)(=O)c2cccc(N)c2)C1 (stereo not given)	4.4%	?	-3.3%	-2.9%	16.7	?
Cn1c(=O)c([N+](=O)[O-])c(-n2ccnc2)c2ccccc21	-3.8%	4.11µM*	?	-58.3%	-100.5*	4.61µM*
CCn1c(O)c(N=NC(=O)CNC(=O)c2ccccc2F)c2ccccc21	-0.1%	?	-1.3%	11.3%	0.0	?
Cc1ccc(NC(=O)CS(=O)CC(=O)Nc2ccc(N3CCOCC3)cc2)cc1Cl (stereo not given)	0.0%	29.1µM*	-2.7%	-17.5%	-6.8	20.6µM*
CCOc1ccccc1N(CC(=O)NCCc1ccc(OC)c(OC)c1)S(=O)(=O)c1ccccc1	3.3%[0.0935 µM]	?	-5.6%	-4.4%	0.0	?
COCCCNC(=O)c1cc2cc3cc(OC)ccc3nc2o1	.	?	9.9%	2.9%	-24.7	-16.1%
Cc1ccc(NC(=O)C2CCCN(c3ncccn3)C2)cc1C (stereo not given)	10.0%	-27.8%	2.2%	4.8%	-6.4	-9.7%
COc1cc(OC)cc(-c2cc3cc4c(cc3cn2)OCO4)c1	-0.5%	0.517µM*	?	-20.8%	35.7	0.651µM*
O=C(NNc1c2ccccc2nc2ccccc12)c1cccc(O)c1	10.5%	11.6µM*	-13.4%	-33.9%	-79.7*	?
CCN(CC)CC(O)CNc1ccnc2c(Cl)ccc(Cl)c12 (stereo not given)	.	-6.2%	24.2%	4.2%	-66.0*	5.6%
